# Results taken from PubChem BioAssay (NCI).
# The panel holds about 79,000 compounds, 15% with a hit somewhere; the sample as a whole holds those more often. Unmarked numbers belong to inactive results. Activity calls are given as the source filed them. No stated cut-off is given here; in the data, active means growth inhibition above about 70%; inactive means the rest.
# Legend:
# [1] = NCI Yeast Anticancer Drug Screen. Data for the rad50 strain (AID 155);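 further: 0% = growth of vehicle-only cultures of the same strain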; conditions: S. cerevisiae rad50 strain growth inhibition, hits give high values
# In short: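 Inhibition values express reduced yeast growth in compound-treated cultures relative to vehicle-treated controls.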
# [2] = NCI Yeast Anticancer Drug Screen. Data for the mec2-1 strain (AID 157); conditions: S. cerevisiae mec2-1 strain, hits give high values
# In short: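 Yeast mec2-1 mutant treated with compound. Readout: growth inhibition vs vehicle controls.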
# [3] = NCI Yeast Anticancer Drug Screen. Data for the sgs1 mgt1 strain (AID 161);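 further: 0% = growth of cultures given vehicle only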; conditions: S. cerevisiae sgs1 mgt1 strain, hits give high values
# In short: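 Mutant yeast exposed to compound; growth scored against vehicle-only wells.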
# [4] = NCI Yeast Anticancer Drug Screen. Data for the cln2 rad14 strain (AID 165);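 further: 0% = growth equal to vehicle treated cultures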; conditions: S. cerevisiae cln2 rad14 strain, hits give high values
# In short: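 cln2 rad14 yeast strain; compound exposure; growth inhibition read vs vehicle controls.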
# [5] = NCI Yeast Anticancer Drug Screen. Data for the bub3 strain (AID 167); conditions: S. cerevisiae bub3 mutant strain, hits give high values
# In short: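 Steps: expose the mutant yeast strain to compound; grow alongside vehicle-treated cultures; measure growth; express inhibition against the vehicle cultures.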
# [6] = NCI Yeast Anticancer Drug Screen. Data for the mlh1 rad18 strain (AID 175); conditions: S. cerevisiae mlh1 rad18 strain growth inhibition, hits give high values
# In short: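 Yeast w/ defined DNA-repair lesions; compound exposure; growth vs vehicle controls → % inhibition.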
# [7] = at 5.0 µM (retest, dose inferred, filed as 0.5)
# [8] = at 50.0 µM (retest, dose inferred, filed as 5.0)
SMILES,"growth inhibition [1, 7]","growth inhibition [1, 8]",growth inhibition ([1]; at 50.0 µM),"growth inhibition [2, 7]","growth inhibition [2, 8]",growth inhibition ([2]; at 50.0 µM),"growth inhibition [3, 7]","growth inhibition [3, 8]",growth inhibition ([3]; at 50.0 µM),"growth inhibition [4, 7]","growth inhibition [4, 8]",growth inhibition ([4]; at 50.0 µM),"growth inhibition [5, 7]","growth inhibition [5, 8]",growth inhibition ([5]; at 50.0 µM),"growth inhibition [6, 7]","growth inhibition [6, 8]",growth inhibition ([6]; at 50.0 µM)
C/C(=C\c1ccc(Cl)c(Cl)c1)[N+](=O)[O-],82% (active),98% (active),0%,12%,92% (active),-9.75%,27%,100% (active),21%,5%,59%,-14.3%,14%,98% (active),-4.85%,8%,54%,23.1%
COc1ccc([As]=[As]c2ccc(OC)cc2)cc1 (configuration not stated),-23%,97% (active),99.3% (active),5%,97% (active),99.3% (active),-18%,99% (active),99.2% (active),-25%,94% (active),99.2% (active),-12%,98% (active),99.2% (active),-9%,99% (active),99.1% (active)
CCC(=O)C(CCN1CCC(N2C(=O)C(CCC#N)c3ccccc32)CC1)(c1ccccc1)c1ccccc1 (configuration not stated),-3%,-3%,-7.55%,-6%,-6%,-23.4%,8%,-3%,10.8%,-2%,14%,3.15%,-1%,-17%,10.2%,-23%,1%,32.2%
CC1CCN(CCC(=O)CC(c2ccccc2)c2c(O)c3ccccc3oc2=O)CC1 (configuration not stated),16%,16%,87.3% (active),10%,10%,83.8% (active),12%,12%,88% (active),2%,2%,89.8% (active),4%,4%,87.7% (active),18%,18%,88.3% (active)
O=[N+]([O-])c1cccc(SC(Cl)(Cl)Cl)c1,8%,97% (active),99.5% (active),40%,99% (active),99.5% (active),31%,99% (active),99.1% (active),-11%,96% (active),97.1% (active),-1%,99% (active),99.2% (active),45%,99% (active),99.3% (active)
O=[N+]([O-])c1ccc(SP(=S)(c2ccccc2)c2ccccc2)c([N+](=O)[O-])c1,7%,97% (active),67.3%,17%,98% (active),48.3%,30%,98% (active),88.6% (active),5%,96% (active),83.2% (active),9%,98% (active),48%,28%,99% (active),70.5% (active)
CCOC(=O)c1ccc(NP(=O)(Oc2ccccc2)Oc2ccccc2)cc1,-4%,49%,64.8%,18%,75% (active),52.9%,-18%,66%,64.7%,-10%,56%,69.2%,-6%,89% (active),59.5%,24%,88% (active),77.8% (active)
COc1ccc(Br)c(/C=C/[N+](=O)[O-])c1,23%,90% (active),99.5% (active),11%,96% (active),99.7% (active),16%,82% (active),99.7% (active),0%,65%,11.7%,5%,92% (active),95.5% (active),6%,96% (active),87.8% (active)
NCCNCCNCCNCCN (tested in a mixture with another compound),0%,1%,90.3% (active),-35%,0%,25.8%,0%,2%,52.9%,2%,4%,35.8%,-1%,-5%,80% (active),0%,2%,62.5%
[Hg][c]1ccccc1,99% (active),94% (active),99.5% (active),99% (active),100% (active),99.7% (active),100% (active),52%,99.5% (active),99% (active),27%,98.3% (active),100% (active),-2%,99.6% (active),99% (active),53%,99.3% (active)
[Cl][Sn]([Cl])([c]1ccccc1)[c]1ccccc1.c1ccc2nc(-c3ccc4ccccc4n3)ccc2c1,16%,97% (active),84% (active),16%,98% (active),96% (active),32%,97% (active),75.3% (active),6%,96% (active),45.1%,5%,96% (active),59.6%,23%,96% (active),93.2% (active)
COC(=O)[CH2][Sn]([CH2]C(=O)OC)([c]1ccccc1)[c]1ccccc1,80% (active),97% (active),88.3% (active),79% (active),99% (active),88.5% (active),77% (active),99% (active),86.9% (active),52%,99% (active),86.7% (active),82% (active),99% (active),84.4% (active),86% (active),97% (active),92% (active)
OC1CCCC2CCCNC12 (configuration not stated),84% (active),97% (active),86.4% (active),79% (active),98% (active),90% (active),97% (active),98% (active),90% (active),81% (active),98% (active),86.3% (active),96% (active),98% (active),91.8% (active),73% (active),97% (active),91.2% (active)
CC(=O)c1ccccc1O.CO.CO.[Cl][Ta][Cl],1%,1%,-13%,15%,-7%,-5.75%,-14%,0%,-9.65%,-7%,-6%,33.9%,-1%,-5%,3.45%,-6%,1%,-10.2%
CC(C)(C)OOC(=O)/C=C\C(=O)OOC(C)(C)C,1%,-1%,5.05%,-2%,-1%,-15.1%,0%,0%,8.55%,1%,-8%,75.3% (active),2%,0%,9.7%,1%,0%,-12.7%
O=C(CBr)Nc1ccccc1,40%,99% (active),97% (active),22%,99% (active),98.9% (active),36%,99% (active),98.4% (active),25%,99% (active),97.3% (active),74% (active),99% (active),97.1% (active),48%,100% (active),97.8% (active)
COC(=O)[C@]1(C)CCC[C@]2(C)[C@H]3CC4OO[C@@]3(CC[C@H]21)[C@H]1O[C@@]41C(C)C,98% (active),99% (active),92.5% (active),99% (active),99% (active),93.4% (active),99% (active),100% (active),93.7% (active),92% (active),99% (active),92.2% (active),98% (active),99% (active),91.8% (active),98% (active),99% (active),92.3% (active)
CC(c1ccccc1)N1O[C@]12CC[C@@]1(C)C(CCCC13OCCO3)C2 (some centres not stated),88% (active),97% (active),92% (active),97% (active),99% (active),94% (active),36%,97% (active),92.2% (active),95% (active),98% (active),91.2% (active),94% (active),98% (active),91% (active),93% (active),97% (active),91.5% (active)
CC(=O)[O][Sn]([c]1ccccc1)([c]1ccccc1)[c]1ccccc1,97% (active),99% (active),91.1% (active),99% (active),99% (active),93.4% (active),98% (active),98% (active),93.6% (active),90% (active),98% (active),92.8% (active),98% (active),96% (active),92.1% (active),100% (active),99% (active),91.4% (active)
